From PubChem
KKLEB cytotox: cytotoxicity in KKLEB CF airway cells, primary screen, cytotoxicity control for CF NF-kB inhibitor project, cell-based, uHTS, fluorescence assay plates; 360,000 tested, 0.36% active; KKLEB CF airway cells viability, ATPlite luminescence, overnight; hits give low values; cells stimulated with P. aeruginosa culture filtrate; activity change (cytotoxicity), % at 5 µM;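 active = corrected activity change at or below -50% at 5 µM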
HIF-2a inh: HIF-2a reporter inhibitors, primary screen, luminescence, 786-0 RCC cells. 786-0 RCC cells HIF-2a reporter, luciferase luminescence, overnight. inhibition, % at 18.8 µM. 360,000 tested, 0.72% active;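 active = inhibition of the luminescence signal of 40% or more relative to plate controls, in a single-dose primary screen at 18.75 µM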
TROY NFkB inh: inhibitors of TROY-driven NF-kB signaling, primary screen, Q293 LMP1-TROYcd cells, NF-kB luciferase, uHTS; Q293 LMP1-TROYcd NF-kB luciferase reporter, 4 h; inhibition, % at 10 µM; 360,000 tested, 0.98% active; AID 1347056, 2019;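 active = compounds whose plate-normalised and pattern-corrected inhibition of the luciferase reporter signal at the single screening dose is 50% or more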
CF NFkB inh: inhibitors of PAF-induced NF-kB signaling, primary screen, cell-based, GFP fluorescence, uHTS; KKLEB NF-kB-GFP reporter, GFP fluorescence overnight; inhibition, % at 5 µM; 360,000 tested, 0.86% active; AID 588850, 2011;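 active = at least 50% inhibition at 5 µM, scaled per plate between neutral and stimulator controls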;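 note: PAF is a Pseudomonas aeruginosa culture filtrate used as stimulus; plate controls were PAF-stimulated DMSO wells for no effect and unstimulated DMSO wells for full effect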
TWEAK Fn14 block: inhibitors of TWEAK-Fn14 signaling, primary screen, luciferase reporter cells, uHTS; TWEAK-stimulated Fn14 reporter cells, luciferase luminescence, 8 h; AID 1159606, 2016; inhibition, % at 10 µM; 360,000 tested, 2% active; in the data active = inhibition above about 50%
Peg3 prom inh-1: Peg3 promoter-driven luciferase inhibitors, primary screen, cell-based, HeLa, luciferase luminescence; HeLa PEG-Prom luciferase reporter, overnight; 360,000 tested, 1.7% active; inhibition, % at 20 µM;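 active = inhibition of at least 50% at 20 µM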
Peg3 prom inh-2: Peg3 promoter reporter inhibitors, retest, confirmation, cell-based, HeLa, luciferase reporter, single concentration. shares compounds with Peg3 prom inh-1. HeLa PEG-Prom luciferase reporter, luminescence, overnight. inhibition, % at 20 µM. 1,300 tested, 84% active. AID 602417, 2012;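 active = at 20 µM dose, 40% or more inhibition averaged across four replicates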
* = called active by the depositor. Most compounds without a hit are left out; they make up all but 4% or so of the library.

`Cc1[nH]nc(-c2ccc(O)cc2O)c1-c1ccc(Cl)cc1` gave KKLEB cytotox 1, HIF-2a inh 19, TROY NFkB inh 38, CF NFkB inh -2, TWEAK Fn14 block 27 and Peg3 prom inh-1 30.
Screening Cc1cc2cc(C)c3nnc(SCC(=O)Nc4ccc(S(=O)(=O)N5CCCCC5)cc4)n3c2cc1C returned KKLEB cytotox -18, HIF-2a inh 23, TROY NFkB inh 4, CF NFkB inh 6, TWEAK Fn14 block -5, Peg3 prom inh-1 69* and Peg3 prom inh-2 5.
For COc1cccc(/C=C(\C#N)c2nc3ccc(C)cc3[nH]2)c1OCC(=O)O the results were KKLEB cytotox 6, HIF-2a inh -7, TROY NFkB inh -25, CF NFkB inh -6, TWEAK Fn14 block 1 and Peg3 prom inh-1 10.
Screening O=C(Nc1ccccc1)c1ccc(F)c(S(=O)(=O)N2CCOCC2)c1 returned KKLEB cytotox -1, HIF-2a inh -16, TROY NFkB inh -5, CF NFkB inh -5, TWEAK Fn14 block 1 and Peg3 prom inh-1 1.
COCC(=O)OCC(=O)N1N=C(c2ccc(Cl)cc2)CC1c1ccco1 (centres undefined) was read as KKLEB cytotox 11, HIF-2a inh 5, TROY NFkB inh 24, CF NFkB inh 14, TWEAK Fn14 block 42 and Peg3 prom inh-1 -7.
Screening COc1cccc(Nc2nc3cc(C)ccc3cc2C)c1 returned KKLEB cytotox 1, HIF-2a inh 1, TROY NFkB inh -6, CF NFkB inh -33, TWEAK Fn14 block 3 and Peg3 prom inh-1 -7.
Screening NNC(=O)Cc1cccc2ccc(Cl)cc12 returned KKLEB cytotox -6, HIF-2a inh 3, TROY NFkB inh 0, CF NFkB inh 0, TWEAK Fn14 block 12 and Peg3 prom inh-1 -16.
CCC(C)NC(=O)c1c(N)n(/N=C/c2cccnc2)c2nc3ccccc3nc12 (centres undefined) was read as KKLEB cytotox -6, HIF-2a inh -44, TROY NFkB inh -15, CF NFkB inh -2, TWEAK Fn14 block 51*, Peg3 prom inh-1 50* and Peg3 prom inh-2 15.
`Cc1ccc(S(=O)(=O)NCc2ccccc2)cc1C(=O)N(C)Cc1ccccc1F` gave KKLEB cytotox -3, HIF-2a inh 11, TROY NFkB inh -2, CF NFkB inh 5, TWEAK Fn14 block -15 and Peg3 prom inh-1 4.
For CC(C)(C)OC(=O)NCCCCCNC(=O)c1[nH]cnc1C(=O)N[C@@H](Cc1ccccc1)C(=O)OC(C)(C)C the results were KKLEB cytotox -3, HIF-2a inh 16, TROY NFkB inh -3, CF NFkB inh 3, TWEAK Fn14 block -67, Peg3 prom inh-1 51* and Peg3 prom inh-2 40.
Screening O=C(Nc1nccs1)c1cc2c(s1)CCCCC2 returned KKLEB cytotox -54*, HIF-2a inh 51*, TROY NFkB inh 78*, CF NFkB inh -11, TWEAK Fn14 block 100*, Peg3 prom inh-1 58* and Peg3 prom inh-2 16.
CCCN(CCC)CCCNC(=S)Nc1ccc2nc(N3CCCC3)cc(C)c2c1 was read as KKLEB cytotox -23, HIF-2a inh 21, TROY NFkB inh -7, CF NFkB inh 8, TWEAK Fn14 block -40, Peg3 prom inh-1 51* and Peg3 prom inh-2 71*.
N#CCCN(C(=O)COC(=O)C12CC3CC(CC(O)(C3)C1)C2)c1ccc(F)cc1 was read as KKLEB cytotox -9, HIF-2a inh 8, TROY NFkB inh 10, CF NFkB inh 8, TWEAK Fn14 block -1 and Peg3 prom inh-1 0.
COc1ccc(C(O)(CCC(C)C)C(CN2CCOCC2)c2ccccc2)cc1 (centres undefined) was read as KKLEB cytotox -4, HIF-2a inh 10, TROY NFkB inh 1, CF NFkB inh 11, TWEAK Fn14 block 6, Peg3 prom inh-1 59* and Peg3 prom inh-2 47*.
Screening O=C(Nc1cccc(S(=O)(=O)N2CCOCC2)c1)c1ccc2c(=O)n3c(nc2c1)CCCCC3 returned KKLEB cytotox -6, HIF-2a inh 11, TROY NFkB inh 32, CF NFkB inh -13, TWEAK Fn14 block 31, Peg3 prom inh-1 51* and Peg3 prom inh-2 51*.
Screening Cc1ccc2cccc(OCC(=O)Nc3cccc(S(=O)(=O)N4CCCC4)c3)c2n1 returned KKLEB cytotox -18, HIF-2a inh 6, TROY NFkB inh 35, CF NFkB inh 2, TWEAK Fn14 block 38, Peg3 prom inh-1 64* and Peg3 prom inh-2 64*.
Screening C[C@H](NC(=O)c1nc[nH]c1C(=O)NCc1ccc(CNC(=O)OC(C)(C)C)cc1)c1ccccc1 returned KKLEB cytotox -4, HIF-2a inh 7, TROY NFkB inh 29, CF NFkB inh 28, TWEAK Fn14 block 22 and Peg3 prom inh-1 41.
`Cc1nn(CC(=O)NCc2ccc(OC(C)C)cc2)c(=O)c2cc(-c3ccccc3)nn12` gave KKLEB cytotox -3, HIF-2a inh 10, TROY NFkB inh -4, CF NFkB inh 8, TWEAK Fn14 block 6, Peg3 prom inh-1 51* and Peg3 prom inh-2 15.
`CCCOC(=O)c1cccc(Nc2nc(-c3cccnc3)nc3ccccc23)c1` gave KKLEB cytotox -22, HIF-2a inh 21, TROY NFkB inh 24, CF NFkB inh 0, TWEAK Fn14 block 57*, Peg3 prom inh-1 96* and Peg3 prom inh-2 95*.
`COc1cc(-c2ccc3cc(OC)c(OC)c(OC)c3c2)cc(OC)c1OC` gave KKLEB cytotox -22, HIF-2a inh -13, TROY NFkB inh -6, CF NFkB inh -35, TWEAK Fn14 block 21 and Peg3 prom inh-1 18.
For COc1ccc(NC(=O)c2cc(-c3ccccn3)nc3ccccc23)cc1S(=O)(=O)N(C)C the results were KKLEB cytotox 6, HIF-2a inh -2, TROY NFkB inh 13, CF NFkB inh 24, TWEAK Fn14 block 17, Peg3 prom inh-1 61* and Peg3 prom inh-2 54*.
O=c1cc(-c2ccc(O)cc2)oc2ccc3ccccc3c12 was read as KKLEB cytotox -61*, HIF-2a inh 72*, TROY NFkB inh 88*, CF NFkB inh -262, TWEAK Fn14 block 102*, Peg3 prom inh-1 67* and Peg3 prom inh-2 75*.
